# Compound activity as filed in PubChem BioAssay.
# esBAF inh = blocks esBAF chromatin remodeling in mouse ES cells; Bmi1-luciferase knock-in reporter, 24 h; 100% = twice the neutral-well signal; 2% of 350,000 active; reporter increase, % at 12.5 µM; in the data active means activation above about 40%; inconclusive means no clear call, values can overlap the other calls;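 further: 0% = median of the plate's neutral control wells and 100% = double that signal; a rise in the Bmi1 reporter signal indicates esBAF inhibition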
# AHR activator = activators of human aryl hydrocarbon receptor; activation, % at 5 µM; 2.5% of 320,000 active; P35869; AHR-responsive luciferase reporter cells, luminescence; in the data active means activation above about 47%;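 further: 0% = vehicle wells and 100% = reference agonist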
# MITF act = MITF TRPM1 promoter activation in melanoma cells. SK-MEL-5 TRPM1-promoter luciferase, 24 h; % of positive control, neutral wells = 0. activation, % at 12.5 µM. 0.75% of 300,000 active;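 active means mean activation of at least 80% with every replicate also reaching 80%; inconclusive means mean reaches 80% but some replicate falls short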;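 further: 0% = neutral control wells and 100% = parthenolide positive control wells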
# GAA850 FXN act = activators of GAA850 frataxin (FXN) promoter; 0.56% of 360,000 active; activation, % at 6 µM; AID 540364; HEK293 lucGAA850 FXN promoter luciferase reporter, 24 h; percent of 10 µM SAHA response;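 active means activation above the average of all compounds screened plus 3 SD, cutoff fixed separately per campaign, cut at about 7.5% in these data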;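 further: 0% = DMSO wells and 100% = 10 µM SAHA wells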
# Wnt act = activators of Wnt/beta-catenin signaling. Wnt/beta-catenin reporter cell assay, activator, plate reader. activation, % at 9.35 µM. 1.2% of 300,000 active. AID 743398; in the data active means activation above about 30%, passing the limit was not always enough; inconclusive means no clear call, values can overlap the other calls;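 further: 0% = neutral control wells and 100% = positive control wells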
# AHR act cf = human AHR activation, confirmation | AID 2845 | activation, % at 9 µM | shares compounds with AHR activator | human cells, AHR-responsive luciferase reporter, luminescence | 87% of 2,300 active; in the data active means activation above about 49%;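 further: HepG2 hepatoma cells carrying a DRE-driven firefly luciferase reporter; 0% = vehicle wells and 100% = reference agonist wells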
# PXR counter = activates human PXR in AHR activator counter-screen | AID 434939 | cell-based PXR reporter, luciferase luminescence | 88% of 2,300 active | activation, % at 11.6 µM | shares compounds with AHR activator; in the data active means activation above about 11%;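 further: human hepatoma DPX-2 cells expressing full-length human PXR; 0% = DMSO and 100% = reference agonist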
# * hit, by the source's call; ? = inconclusive; / = no result shown; + = active, no number. Most compounds without a hit are left out; they make up all but 4.2% or so of the library.
SMILES,esBAF inh,AHR activator,MITF act,GAA850 FXN act,Wnt act,AHR act cf,PXR counter
O=C(O)COc1ccc(C(=O)Cc2ccc3c(c2)OCCCO3)c(O)c1,-9.2,-1.1,8.9,-0.8,0.4,/,/
CSC(=NC#N)N1CCN(c2cccc(Cl)c2)CC1,-4.7,114.6*,-2.2,-1.4,/,6.9,41.1*
COc1ccc(OC)c2nc(-c3cccnc3)ccc12,27.3,92.6*,22.2,1.5,5.4,142.7*,22.2*
CCn1c2ccccc2c2cc(NC(=O)CSc3nnc(C4CC4)n3Cc3ccco3)ccc21,-4.3,111.6*,-5.8,-1.6,/,56.1*,171.2*
COc1ccc(C)cc1N/C(N)=N/c1nc(C)cc(C)n1,/,81.4*,-8.7,0.5,-4.1,58.6*,/
CC(=O)NC[C@H]1[C@@H](c2ccccc2)[C@@H](CO)N1C(=O)Cc1ccncc1,9.0,/,/,/,/,/,/
Cc1ccc(-n2nnc(-c3cnc4ccccc4c3)n2)cc1,-36.8,24.0,-5.8,4.6,22.8,/,/
CCc1cccc(C)c1NC(=O)C1CCCO1 (stereo unspecified),-10.0,-3.4,11.2,0.9,2.3,/,/
CCOC(=O)c1oc2c(c1C)C(=O)CCC2,/,-1.4,-7.6,-1.1,0.6,/,/
Cc1ccc(C)c(NC(=O)CCC(=O)N/N=C/c2ccc[nH]2)c1,-11.4,3.2,-13.0,-1.2,/,/,/
CC1CCN(C(=O)c2cc(-c3ccco3)on2)CC1,29.9,97.4*,55.2,3.0,23.7,128.0*,30.7*
CNC[C@@H]1Oc2ccc(NC(=O)CCCN(C)C)cc2C(=O)N([C@@H](C)CO)C[C@@H]1C,-2.7,/,/,/,/,/,/
C[C@@H]1CN([C@@H](C)CO)C(=O)Cc2cc(NC(=O)NC3CCCCC3)ccc2O[C@@H]1CN(C)C(=O)Nc1ccccc1,0.8,/,/,/,/,/,/
CCn1c2ccccc2c2cc(NC(=O)CSc3nnnn3-c3ccccc3)ccc21,3.9,81.6*,-15.6,-1.4,/,133.5*,+
Cc1ccc(CNC(=O)Nc2ccc(C)cc2)cc1,28.5,5.1,14.9,5.1,8.8,/,/
O=C(C[C@H]1CC[C@@H]2[C@H](COC[C@@H](O)CN2Cc2nccs2)O1)NCc1ccc(-c2ccccc2)cc1,3.3,/,/,/,/,/,/
COCC(=O)N1C[C@H]2[C@@H](c3ccccc31)[C@@H](CO)N2Cc1ccccc1Cl,0.0,/,/,/,/,/,/
COc1ccc(C)cc1NC(=O)C(OC(=O)C1=NNC(=O)CC1)c1ccccc1 (stereo unspecified),0.5,82.5*,-0.3,-1.0,-1.4,99.2*,35.6*
Cn1c2ccccc2c(=O)c2cc(C#Cc3ccccn3)ccc21,1.6,95.8*,102.4*,5.2,21.4,115.4*,27.9*
CCCNC(=O)c1ccc2c(=O)n(Cc3ccco3)c(=S)[nH]c2c1,5.7,87.7*,0.5,0.2,0.1,70.0*,34.3*
COc1ccccc1-n1c(SCC(=O)Nc2ccc(NC(C)=O)cc2)nc2c([nH]c3ccccc32)c1=O,-1.8,81.4*,-27.5,-1.1,-2.2,99.5*,119.2*
Cc1noc(C)c1S(=O)(=O)Nc1ccc2c(c1)C(=O)N([C@H](C)CO)C[C@H](C)[C@@H](CN(C)S(=O)(=O)c1ccc(Cl)cc1)O2,0.2,/,/,/,/,/,/
C=C1C(=O)O[C@@H]2C[C@@H](C)[C@@H]3C=CC(=O)[C@@]3(C)[C@@H](OC(C)=O)[C@H]12,/,81.0*,/,/,-20.9,-13.6,283.4*
O=C(NC1CC1)c1ccc2sc([C@H]3C[C@H](O)[C@@H](CO)O3)nc2c1,-5.8,/,/,3.5,-0.3,/,/
CCn1c2ccc(C)cc2c2nnc(SCCN3CCOCC3)nc21,/,25.2,0.7,4.5,-2.9,/,/
SMILES,esBAF inh,AHR activator,MITF act,GAA850 FXN act,Wnt act,AHR act cf,PXR counter
O=C(Nc1nccs1)c1csc2c1CCCC2,62.9*,84.2*,41.4,0.4,/,121.1*,25.0*
COc1ccccc1S(=O)(=O)N1CC[C@@H]2[C@H]1c1cc(-c3ccc(C#N)cc3)ccc1N[C@@H]2CO,5.4,/,/,/,/,/,/
COc1cc(-c2cc(-c3ccc(O)cc3)nc(N)c2C#N)ccc1O,/,3.2,5.5,6.1,6.7,/,/
CCNC(=O)C[C@H]1CC[C@@H](NS(=O)(=O)c2ccc(C)cc2)[C@@H](CO)O1,2.3,/,/,/,/,/,/
CCCNC(=O)N1C[C@@H](C)[C@@H](OC)CN(C)C(=O)c2cc(NS(=O)(=O)CC(F)(F)F)ccc2OC[C@H]1C,-8.4,/,/,/,/,/,/
C[C@@H]1CN([C@H](C)CO)C(=O)c2cc(Br)cnc2O[C@@H]1CN(C)C(=O)c1ccc(F)cc1,-3.8,/,/,/,/,/,/
CCN(/N=C/c1ccc(Cl)cc1)c1cc(=O)n(C)c(=O)[nH]1,/,120.6*,-11.9,0.9,-2.3,71.4*,/
C[C@@H]1CCCCO[C@@H](CN(C)CC2CC2)[C@H](C)CN([C@@H](C)CO)C(=O)c2cc(NC(=O)CCC(F)(F)F)ccc2O1,-1.9,/,/,/,/,/,/
Cc1cc(C)nc(SCc2nc(N)nc(-c3ccccc3O)n2)n1,/,83.9*,-6.7,4.2,0.9,90.8*,38.2*
N#C[C@H]1[C@@H](c2ccc(C#Cc3cccc(F)c3)cc2)[C@H](CO)N1C(=O)C1CCC1,1.4,/,/,/,/,/,/
COCCn1c(SCC(=O)Nc2cccc(NC(C)=O)c2)nc2c([nH]c3ccccc32)c1=O,/,107.9*,-16.4,-2.5,2.3,90.8*,38.9*
Cc1ccc(-c2csc3nc(-c4ccncc4)[nH]c(=O)c23)cc1,/,-2.8,-8.2,0.5,10.9,/,/
Cc1nc(-c2ccc(NC(=O)c3ccc(Br)o3)cc2)cs1,7.3,-1.3,44.8,1.3,23.5,/,/
C[C@@H]1CN([C@@H](C)CO)C(=O)c2cc(NC(=O)Nc3cccc4ccccc34)ccc2O[C@H]1CN(C)C(=O)Nc1ccccc1,-0.4,/,/,/,/,/,/
C[C@H](CO)N1C[C@H](C)[C@H](CN(C)C(=O)Nc2ccccc2)Oc2c(NC(=O)c3nc4ccccc4s3)cccc2C1=O,1.9,/,/,/,/,/,/
COc1ccc(N2CCN(c3cc(C)c4ccc(O)cc4n3)CC2)cc1,0.5,131.7*,/,-1.1,-3.9,71.2*,/
O=C(Nc1ccccc1)NC1CCCCCCC1,/,2.7,/,2.8,7.5,/,/
O=C(O)CN1C(=O)/C(=C\c2ccccc2OCc2ccc(Cl)cc2Cl)SC1=S,-58.0,81.7*,/,-11.4,-7.1,58.7*,28.9*
CN(C)S(=O)(=O)c1cccc(NC(=O)c2ccc3c(c2)OCCO3)c1,/,102.3*,?,2.5,29.9,91.5*,110.2*
O=c1c2ccccc2nc(/C=C/c2ccc(Br)cc2)n1CCO,/,3.7,/,2.0,3.1,/,/
O=C(NC(=S)Nc1ccc(F)c(Cl)c1)C1CC1,/,92.6*,-8.6,3.0,-1.8,95.3*,/
ONC(=Nc1ccc(Cl)cc1)c1ccc(Cl)cc1,8.7,117.3*,-0.8,5.4,10.7,115.2*,12.4*
